Laboratory results: the supplement of paper PMC6411743
± gives the standard deviation of the averaged measurements. The full data set covers some 6,500 targets. This sample favours those with the largest changes.

Compound: Nc1ncnc2c1ncn2[C@@H]1O[C@H](COP(=O)(O)OP(=O)(O)OP(=O)(O)O)[C@@H](O)[C@H]1O [adenosine triphosphate]
Test: NP40-soluble protein abundance relative to vehicle (solubility fold change) (ratio); higher = more soluble protein in presence of ATP
Procedure, shortened: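 Jurkat crude lysate (Dounce-homogenised) was treated with eight concentrations from 0.1 to 10 mM for 10 min at room temperature, then 3 min at 37 °C. It was solubilised with 0.8% NP40 and benzonase (60 min, 4 °C) and ultracentrifuged, and the supernatant was TMT-labelled for LC-MS/MS. Intensities were vsn-normalised, and the value is the fold change against the NP40-processed vehicle per replicate, from three independent experiments.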

Sequence of UniProt Q9NR09 (Q9NR09 whole entry): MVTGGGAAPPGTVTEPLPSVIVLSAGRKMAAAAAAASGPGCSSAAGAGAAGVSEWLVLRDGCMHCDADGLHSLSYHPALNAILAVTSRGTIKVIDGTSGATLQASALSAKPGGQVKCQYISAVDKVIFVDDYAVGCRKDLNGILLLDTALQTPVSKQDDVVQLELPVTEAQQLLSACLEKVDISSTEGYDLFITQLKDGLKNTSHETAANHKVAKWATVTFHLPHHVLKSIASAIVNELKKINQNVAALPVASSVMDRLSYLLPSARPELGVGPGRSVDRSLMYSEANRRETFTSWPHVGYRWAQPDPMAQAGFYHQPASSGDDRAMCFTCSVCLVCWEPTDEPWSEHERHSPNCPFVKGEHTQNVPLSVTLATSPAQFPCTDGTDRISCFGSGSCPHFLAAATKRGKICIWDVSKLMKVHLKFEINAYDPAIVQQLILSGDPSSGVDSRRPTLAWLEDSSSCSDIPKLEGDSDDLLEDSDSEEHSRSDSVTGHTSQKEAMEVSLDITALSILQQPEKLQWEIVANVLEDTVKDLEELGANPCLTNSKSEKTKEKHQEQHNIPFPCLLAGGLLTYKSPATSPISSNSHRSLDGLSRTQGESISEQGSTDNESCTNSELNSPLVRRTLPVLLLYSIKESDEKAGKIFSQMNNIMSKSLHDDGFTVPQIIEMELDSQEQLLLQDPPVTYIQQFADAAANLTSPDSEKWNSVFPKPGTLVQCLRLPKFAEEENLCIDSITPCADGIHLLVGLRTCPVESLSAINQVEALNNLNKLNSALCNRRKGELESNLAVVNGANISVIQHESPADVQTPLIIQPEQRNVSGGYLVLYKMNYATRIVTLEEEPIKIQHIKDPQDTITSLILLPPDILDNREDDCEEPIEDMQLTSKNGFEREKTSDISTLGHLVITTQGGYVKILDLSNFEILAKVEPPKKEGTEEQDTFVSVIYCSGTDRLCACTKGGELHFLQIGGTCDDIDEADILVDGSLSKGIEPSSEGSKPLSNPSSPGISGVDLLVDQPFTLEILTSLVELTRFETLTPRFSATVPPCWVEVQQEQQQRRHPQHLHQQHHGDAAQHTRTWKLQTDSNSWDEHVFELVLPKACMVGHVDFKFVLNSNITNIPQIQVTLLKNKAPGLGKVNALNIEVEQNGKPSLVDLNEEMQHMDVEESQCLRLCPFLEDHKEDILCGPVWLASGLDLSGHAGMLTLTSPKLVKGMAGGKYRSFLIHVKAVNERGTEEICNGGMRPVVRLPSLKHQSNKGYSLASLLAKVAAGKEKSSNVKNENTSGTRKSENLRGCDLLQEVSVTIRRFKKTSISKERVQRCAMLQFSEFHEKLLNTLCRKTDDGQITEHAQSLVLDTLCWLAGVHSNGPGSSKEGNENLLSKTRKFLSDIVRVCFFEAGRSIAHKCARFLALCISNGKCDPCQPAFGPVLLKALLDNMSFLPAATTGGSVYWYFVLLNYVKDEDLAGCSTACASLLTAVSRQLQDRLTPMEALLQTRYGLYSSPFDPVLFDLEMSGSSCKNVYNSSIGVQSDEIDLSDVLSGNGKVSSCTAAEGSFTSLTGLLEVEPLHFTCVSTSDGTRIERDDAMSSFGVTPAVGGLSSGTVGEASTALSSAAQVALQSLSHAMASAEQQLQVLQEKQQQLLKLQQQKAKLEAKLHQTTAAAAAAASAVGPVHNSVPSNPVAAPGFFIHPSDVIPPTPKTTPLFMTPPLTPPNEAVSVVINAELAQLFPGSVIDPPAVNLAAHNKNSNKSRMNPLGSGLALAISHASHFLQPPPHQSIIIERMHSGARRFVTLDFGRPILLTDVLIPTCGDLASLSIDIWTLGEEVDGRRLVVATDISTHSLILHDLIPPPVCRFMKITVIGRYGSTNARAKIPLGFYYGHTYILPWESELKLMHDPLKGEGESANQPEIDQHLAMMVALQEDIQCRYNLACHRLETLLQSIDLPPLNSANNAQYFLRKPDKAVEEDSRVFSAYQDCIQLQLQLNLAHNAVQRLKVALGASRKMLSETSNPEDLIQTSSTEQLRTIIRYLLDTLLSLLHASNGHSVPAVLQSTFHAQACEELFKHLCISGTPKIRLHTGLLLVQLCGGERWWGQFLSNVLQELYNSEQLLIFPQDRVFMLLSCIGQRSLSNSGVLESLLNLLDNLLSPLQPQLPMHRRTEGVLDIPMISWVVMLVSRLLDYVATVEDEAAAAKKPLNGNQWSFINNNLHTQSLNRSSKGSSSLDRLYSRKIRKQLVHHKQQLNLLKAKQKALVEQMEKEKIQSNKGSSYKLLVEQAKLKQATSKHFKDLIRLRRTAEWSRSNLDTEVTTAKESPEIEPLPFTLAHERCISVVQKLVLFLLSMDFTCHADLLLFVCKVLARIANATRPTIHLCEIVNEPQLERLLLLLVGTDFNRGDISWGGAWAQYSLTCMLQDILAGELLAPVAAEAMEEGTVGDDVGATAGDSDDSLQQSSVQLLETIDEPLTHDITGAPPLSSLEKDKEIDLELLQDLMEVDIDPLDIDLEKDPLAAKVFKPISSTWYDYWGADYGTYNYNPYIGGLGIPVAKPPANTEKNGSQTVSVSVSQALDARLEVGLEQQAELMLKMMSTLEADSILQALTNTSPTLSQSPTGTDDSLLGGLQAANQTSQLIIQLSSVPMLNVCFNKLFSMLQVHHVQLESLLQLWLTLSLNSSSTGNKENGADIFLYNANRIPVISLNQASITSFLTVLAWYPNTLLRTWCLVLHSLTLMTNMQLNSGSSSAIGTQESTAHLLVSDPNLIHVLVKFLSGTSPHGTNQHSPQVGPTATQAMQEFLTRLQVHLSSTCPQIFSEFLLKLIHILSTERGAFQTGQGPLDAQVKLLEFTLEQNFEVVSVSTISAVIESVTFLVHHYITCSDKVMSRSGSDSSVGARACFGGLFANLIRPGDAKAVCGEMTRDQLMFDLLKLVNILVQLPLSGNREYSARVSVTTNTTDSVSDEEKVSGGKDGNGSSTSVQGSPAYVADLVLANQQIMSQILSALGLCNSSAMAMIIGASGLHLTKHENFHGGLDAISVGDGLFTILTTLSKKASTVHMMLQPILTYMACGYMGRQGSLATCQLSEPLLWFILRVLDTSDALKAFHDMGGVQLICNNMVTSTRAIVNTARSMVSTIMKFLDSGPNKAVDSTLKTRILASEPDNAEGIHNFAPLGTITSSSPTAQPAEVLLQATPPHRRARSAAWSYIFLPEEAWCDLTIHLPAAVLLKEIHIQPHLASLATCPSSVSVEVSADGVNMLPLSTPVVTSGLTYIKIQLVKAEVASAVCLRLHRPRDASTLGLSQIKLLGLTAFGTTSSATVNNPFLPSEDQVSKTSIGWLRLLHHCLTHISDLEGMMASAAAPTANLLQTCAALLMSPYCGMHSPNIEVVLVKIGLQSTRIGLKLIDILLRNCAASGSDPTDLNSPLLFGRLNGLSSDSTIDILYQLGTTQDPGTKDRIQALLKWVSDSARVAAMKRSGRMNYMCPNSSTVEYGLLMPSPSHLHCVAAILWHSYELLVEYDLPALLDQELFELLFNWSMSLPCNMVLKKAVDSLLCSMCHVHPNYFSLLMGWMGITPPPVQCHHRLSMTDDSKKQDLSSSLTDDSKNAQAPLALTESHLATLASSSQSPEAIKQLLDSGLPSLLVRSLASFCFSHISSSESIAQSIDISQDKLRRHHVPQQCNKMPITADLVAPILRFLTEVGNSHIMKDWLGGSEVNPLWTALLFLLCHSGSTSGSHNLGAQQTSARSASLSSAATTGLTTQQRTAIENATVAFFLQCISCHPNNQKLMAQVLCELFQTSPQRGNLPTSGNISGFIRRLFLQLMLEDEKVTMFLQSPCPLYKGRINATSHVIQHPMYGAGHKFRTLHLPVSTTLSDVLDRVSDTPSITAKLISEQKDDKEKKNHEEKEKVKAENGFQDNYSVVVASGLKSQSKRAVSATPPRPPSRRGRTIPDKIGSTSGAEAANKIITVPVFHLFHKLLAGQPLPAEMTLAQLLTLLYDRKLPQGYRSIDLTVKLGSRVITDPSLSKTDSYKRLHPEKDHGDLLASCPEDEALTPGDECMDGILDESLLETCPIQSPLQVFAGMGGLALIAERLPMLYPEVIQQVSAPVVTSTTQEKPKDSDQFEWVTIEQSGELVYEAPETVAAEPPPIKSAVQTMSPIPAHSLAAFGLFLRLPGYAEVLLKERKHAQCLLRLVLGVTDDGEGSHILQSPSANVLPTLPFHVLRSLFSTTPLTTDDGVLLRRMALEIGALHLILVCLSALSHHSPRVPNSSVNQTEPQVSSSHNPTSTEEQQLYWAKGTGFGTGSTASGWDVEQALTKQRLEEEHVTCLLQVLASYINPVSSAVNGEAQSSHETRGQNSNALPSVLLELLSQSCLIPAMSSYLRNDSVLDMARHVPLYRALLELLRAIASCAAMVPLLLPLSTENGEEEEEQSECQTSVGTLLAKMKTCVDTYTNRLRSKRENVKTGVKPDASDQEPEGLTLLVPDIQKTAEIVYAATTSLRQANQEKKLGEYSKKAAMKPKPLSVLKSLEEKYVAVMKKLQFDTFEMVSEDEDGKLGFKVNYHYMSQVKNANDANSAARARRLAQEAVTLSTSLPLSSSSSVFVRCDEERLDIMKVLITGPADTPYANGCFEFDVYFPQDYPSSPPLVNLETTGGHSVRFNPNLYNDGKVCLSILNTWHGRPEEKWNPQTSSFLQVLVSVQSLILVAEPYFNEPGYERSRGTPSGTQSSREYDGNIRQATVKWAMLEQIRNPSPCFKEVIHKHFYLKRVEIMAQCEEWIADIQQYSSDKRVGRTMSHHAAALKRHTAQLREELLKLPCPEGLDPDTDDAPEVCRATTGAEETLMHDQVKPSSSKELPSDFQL
Sequence of UniProt Q9BVM2 (Q9BVM2 whole entry): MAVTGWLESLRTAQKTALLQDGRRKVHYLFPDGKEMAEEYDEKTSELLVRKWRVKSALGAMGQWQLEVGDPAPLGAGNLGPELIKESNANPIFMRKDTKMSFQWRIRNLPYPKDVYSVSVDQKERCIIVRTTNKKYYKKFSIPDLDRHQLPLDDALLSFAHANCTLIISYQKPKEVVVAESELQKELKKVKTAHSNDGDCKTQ

Target	NP40-soluble protein abundance (concentration: 1mM)	NP40-soluble protein abundance (concentration: 2mM)	NP40-soluble protein abundance (concentration: 4mM)	NP40-soluble protein abundance (concentration: 6mM)	NP40-soluble protein abundance (concentration: 8mM)	NP40-soluble protein abundance (concentration: 10mM)
ITPKC (UniProt Q96DU7)	0.986 ± 0.048	0.971 ± 0.041	1.0284 ± 0.00016	0.857 ± 0.11	0.886 ± 0.026	0.883 ± 0.019
UniProt Q9BTT6	0.931 ± 0.073	0.916 ± 0.081	0.945 ± 0.049	0.967 ± 0.092	0.961 ± 0.092	0.922 ± 0.045
ATG4C (UniProt Q96DT6)	1.036 ± 0.003	1.05 ± 0.081	1.04 ± 0.041	0.992 ± 0.12	1.05 ± 0.087	1 ± 0.092
UBAC1 (UniProt Q9BSL1)	0.988 ± 0.025	1 ± 0.025	1.03 ± 0.033	1.04 ± 0.061	0.965 ± 0.034	0.98 ± 0.038
BIRC6 (UniProt Q9NR09)	1.05 ± 0.029	1.01 ± 0.058	0.992 ± 0.031	0.99 ± 0.12	0.999 ± 0.083	0.994 ± 0.088
UniProt Q9UBF8-2	0.962 ± 0.044	0.961 ± 0.065	0.9581 ± 0.0056	0.938 ± 0.011	0.9049 ± 0.007	0.928 ± 0.026
NCOA5 (UniProt Q9HCD5)	1.09 ± 0.031	1.22 ± 0.056	1.49 ± 0.062	1.85 ± 0.12	2.23 ± 0.12	2.76 ± 0.14
PNKP (UniProt Q96T60)	1.04 ± 0.02	1.0346 ± 0.00031	1.03 ± 0.022	1.05 ± 0.023	1.11 ± 0.036	1.157 ± 0.011
UniProt Q9BS26	0.982 ± 0.043	0.956 ± 0.035	0.943 ± 0.057	0.945 ± 0.067	0.952 ± 0.06	0.941 ± 0.054
UniProt Q9NW64	1.05 ± 0.068	1.04 ± 0.041	1.07 ± 0.034	1.09 ± 0.05	1.1 ± 0.049	1.11 ± 0.019
UniProt Q9BRQ0|Q5T171	0.931 ± 0.11	0.887 ± 0.18	0.898 ± 0.15	0.944 ± 0.19	0.865 ± 0.15	0.909 ± 0.29
UniProt Q9NVR5	0.965 ± 0.028	0.98 ± 0.039	1 ± 0.047	1.04 ± 0.065	1.01 ± 0.12	0.967 ± 0.044
CDK5RAP3 (UniProt Q96JB5)	0.997 ± 0.041	1.05 ± 0.066	1.08 ± 0.065	1.11 ± 0.068	1.12 ± 0.045	1.14 ± 0.099
ARMC1 (UniProt Q9NVT9)	0.913 ± 0.046	0.946 ± 0.018	0.876 ± 0.024	0.866 ± 0.063	0.881 ± 0.035	0.908 ± 0.029
DPCD (UniProt Q9BVM2)	0.965 ± 0.024	1.02 ± 0.045	0.969 ± 0.01	0.933 ± 0.048	0.929 ± 0.069	1.01 ± 0.087
UniProt Q9NUL3-3|Q9NUL3-8|A0A0A0MTD1|E7EPX0|E7EVJ4|F8VPI7|A0A0A0MTC5|E9PH62|Q9NUL3|Q9NUL3-2	0.971 ± 0.048	1.11 ± 0.13	1.02 ± 0.057	1.11 ± 0.15	1.16 ± 0.099	1.3 ± 0.11
UniProt Q9BSW2-2	0.967 ± 0.041	1.01 ± 0.034	1.02 ± 0.02	1.01 ± 0.018	0.972 ± 0.0098	0.988 ± 0.04
UniProt Q9UEY8|Q9UEY8-2	1.01 ± 0.019	1.02 ± 0.018	1.01 ± 0.014	1.02 ± 0.035	0.99 ± 0.023	1.004 ± 0.0086
